Lassa entry: inhibitors of Lassa virus binding or entry into cells. Lassa virus pseudotyped entry inhibition, cell-based qHTS. Potency, µM (series often up to 49.2 µM), without a hit: at the top dose activity change, negative = inhibition, usual class: inhibitors. hit rate 4.1% among 18,000. AID 720533
MARV entry inh: blocks Marburg virus binding or cell entry. Marburg virus pseudotype entry/binding inhibition, cell-based. Potency, µM (titrated, usually from 49.2 µM), without a hit: at the highest dose activity change, negative = inhibition, actives largely listed as inhibitors. AID 720532. hit rate 6.5% among 18,000
Starred values were filed as active, the others as inactive; ? = inconclusive; / = no result given; ! = repeats disagree; [ ] = remark or other dose. Only some compounds are listed: those with a hit (about 8.6% of all), similar ones and a draw of the others. Calls come from the whole dose curve; tested in HEK293 cells. % is set by controls: 0 for no effect and ±100 for the full control effect; potency is the fitted concentration of half-maximal effect.

SMILES	Lassa entry	MARV entry inh
CN(C)Cc1ccccc1	-16.3%	8.1%
COc1ccccc1-c1cncnc1NCc1cccc(C)c1	-4.8%	-17.0%
O=C1NC(=O)c2c1c1c3ccccc3[nH]c1c1[nH]c3ccccc3c21	-16.5%	?
Nc1c2ccccc2nc2ccccc12	?	14.1µM*
CN(C)CCOC1=Cc2ccccc2Sc2ccc(Cl)cc21	?	12.6µM*
C=CCCC1(C(=O)c2ccccc2)C(=O)C(CC=C(C)C)=C(OC)C(CC=C(C)C)(CCC=C(C)C)C1=O (centres undefined)	/	-1.2%[8.59 µM]
CCCOc1ccc2nc(NC(=O)OC)sc2c1	3.16µM*	17.1%
N#Cc1c(NC(=O)c2ccc(F)cc2)sc2c1CCCC2	21.3%	48.6%
CC(C)C[C@H]1COc2cc(NC3CC3)ccc2S(=O)(=O)N1	-10.4%	12.7%
CCOC(=O)OC[C@H]1O[C@H](C#Cc2ccc(C)cc2C)C=C[C@H]1OC(=O)OCC	-7.7%[8.59 µM]	4.4%[8.59 µM]
CCOC(=O)C=C1CN(Cc2ccc(OC)cc2)S(=O)(=O)c2ccccc21	-8.4%	?
CCCC(=O)O[C@]1(C(=O)COC(=O)CC)[C@@H](C)C[C@H]2[C@@H]3CCC4=CC(=O)C=C[C@]4(C)[C@@]3(F)[C@@H](O)C[C@@]21C	?	11.2µM*
NCCCCCCNS(=O)(=O)c1cccc2c(Cl)cccc12	?	17.8µM*!
C#CCN1C(=O)[C@]2(OCCC=C[C@H]2C)c2c(Br)cccc21	0.7%[8.59 µM]	?
CCN(CC)CCCN(c1ccccc1)C1Cc2ccccc2C1	8.91µM*	3.55µM*
C[C@H]1[C@@H](c2ccccc2)Oc2c(Cl)cccc2S(=O)(=O)N1Cc1ccc(F)cc1	13.6%	?
COC[C@@H](O)[C@H]1OCc2ccccc2[C@@H]1C=Cc1ccccc1	-0.1%[8.59 µM]	-36.8%[8.59 µM]
O=C1c2ccccc2C(=O)c2ccccc21	5.8%	4.7%
Cc1ccc(CN2CC(N3CCN(C(=O)c4ccco4)CC3)CS2(=O)=O)cc1 (centres undefined)	12.5%	26.7%
CCCCCCN1C[C@@H](O)[C@H](n2cc(COC(=O)c3ccccc3)nn2)C[C@H]1c1ccccc1	6.7%	-22.9%
Cc1cccc(CNc2cc(-c3ccccc3CN(C)C)ncn2)c1	-4.4%	6.31µM*
C[C@H]1O[C@@H](O[C@H]2[C@@H](O)C[C@H](O[C@H]3[C@@H](O)C[C@H](O[C@H]4CC[C@]5(C)C6CC[C@]7(C)[C@@H](C8=CC(=O)OC8)CC[C@]7(O)C6CC[C@@H]5C4)O[C@@H]3C)O[C@@H]2C)C[C@H](O)[C@@H]1O (some centres undefined)	0.0025µM*	?
CCN1C(=NCc2ccc(OC)cc2)NC(c2cccc(C(F)(F)F)c2)C(C(=O)OC)=C1C (centres undefined)	3.5%[8.59 µM]	13.4%[8.59 µM]
COC(=O)c1ccc(CN2CCC3(CCC(CNC(=O)c4ccccc4)O3)CC2)cc1 (centres undefined)	-8.8%	7.1%
CN(CCc1ccc(Cl)c(Cl)c1)CCN1CCCC1	31.6µM*	8.91µM*
SMILES	Lassa entry	MARV entry inh
O=C(C=Cc1cccc([N+](=O)[O-])c1)c1ccccc1	/	-27.2%[8.59 µM]
c1ccc(CCc2nc(-c3ccccc3)oc2Nc2ccc3ccccc3c2)cc1	14.1%[8.59 µM]	-21.8%[8.59 µM]
CCCCCCCCCCCCCCCC(=O)O[C@@H]1CC(C)=C(/C=C/C(C)=C/C=C/C(C)=C/C=C/C=C(C)/C=C/C=C(C)/C=C/C2=C(C)C[C@@H](OC(=O)CCCCCCCCCCCCCCC)CC2(C)C)C(C)(C)C1	-24.6%	-6.0%
Cc1ncc2c(c1CNC(=O)c1ccccc1F)CCN(C(=O)c1ccc3c(c1)OCCO3)C2	?	4.8%
Cc1noc(C)c1-c1nc(N2CCNCC2)c2ccccc2n1	4.7%	?
COc1ccc2ccccc2c1CN1CCC2(CCC(CNC(=O)c3ccccc3)O2)CC1 (centres undefined)	-10.7%	12.6µM*
COC(=O)[C@H]1O[C@@H](c2cc(OC)c(C)c(OC)c2O)[C@H](C)[C@@H](O)[C@@H]1C	/	31.5%[8.59 µM]
C=CCc1cccc(/C=N/NC(=O)CN2CCN(Cc3ccccc3)CC2)c1O	12.6µM*	?
CC(C)=CCCC(C)=CC=CC1=CC2(C)CC1(C)C(C=C(C)CCC=C(C)C)CC2=O (centres undefined)	3.0%[8.59 µM]	?
Cc1cnc(C)c(-c2ccc3c(c2)CC(CNC(=O)Cc2c(C)[nH]c4ccccc24)O3)n1 (centres undefined)	-27.8%	-7.6%
COc1ccccc1N1CCNCC1	1.3%	-7.7%
CN1CCC(C(=O)Nc2n[nH]c3nnc(-c4ccccc4)cc23)CC1	16.1%	?
CC(C)CON=C1C[C@@H](O)[C@@H](O)[C@@H]2[C@H]3C(=O)N(c4ccc(F)cc4F)C(=O)[C@@H]3CC[C@@H]12	5.4%[8.59 µM]	-13.2%[8.59 µM]
O=S1(=O)[C@H]2C[C@H]3O[C@]2(CN1Cc1ccc(C(F)(F)F)cc1)[C@@H]1O[C@@H]13	51.6%	3.6%
CCC[C@H]1CN(c2ccccc2)C(=O)[C@H]1CC(=O)Nc1ccc(Br)cc1	-15.2%	-44.2%
COC(=O)C1=C(C(=O)OC)[C@@H]2N(Cc3ccccc3)c3ccccc3[C@@]23CCC(=O)N(CC2CCCCC2)C3=N1	3.0%[8.59 µM]	11.5%[8.59 µM]
COC(=O)C1=C(C)N(CC2CC2)C(=O)NC1CCc1ccccc1 (centres undefined)	8.6%[8.59 µM]	20.9%[8.59 µM]
C[C@@H]1C=CCC(=O)N[C@@H](c2cccc(Br)c2)[C@H](C)C=CCC(=O)N[C@@H]1c1cccc(Br)c1	-5.6%[8.59 µM]	?
CCOC(=O)C1=C(N)Oc2ccc(Br)cc2[C@@H]1[C@@H](C#N)C(=O)OCC	20µM*	24.3%
CN(CCOc1ccc(NS(C)(=O)=O)cc1)CCc1ccc(NS(C)(=O)=O)cc1	-2.7%	5.5%
CCCCCCCCCCOCC(O)CN (centres undefined)	31.6µM*	?
O=C(NCC1Cc2cc(F)cc(-c3cnccn3)c2O1)c1cccc(-c2ccccc2F)c1 (centres undefined)	?	-11.1%
C=CCOC(=O)N[C@H](C(C(=O)OC)=C(C)NCc1ccccc1)c1ccc(Br)cc1	-2.8%[8.59 µM]	7.1%[8.59 µM]
CN1Cc2ccccc2[C@@H]2c3cccc4[nH]cc(c34)C[C@H]21	10µM*	8.91µM*
CC(C)OC(=O)Nc1ccc2nc(-c3cscn3)[nH]c2c1	28.2µM*	-1.0%
SMILES	Lassa entry	MARV entry inh
COc1ccc2c(c1)CCc1cnc(-n3ncc(C(=O)NCC(C)(C)CN(C)C)c3C)nc1-2	?	4.47µM*
CCCCCc1cc(O)c2c(c1)OC(C)(C)[C@@H]1CCC(C)=C[C@@H]21	35.5µM*	-23.0%
COC(=O)C[C@@](O)(CCC(C)(C)O)C(=O)O[C@@H]1C(OC)=C[C@]23CCCN2CCc2cc4c(cc2[C@@H]13)OCO4	0.112µM*	0.1µM*
CCN1C(=NCc2cc(OC)c(OC)c(OC)c2)NC(c2ccccc2)C(C(=O)OC)=C1C (centres undefined)	-2.9%[8.59 µM]	43.0%[8.59 µM]
O=C(OCc1cn([C@@H]2CN(C(=O)C3CCCCC3)[C@@H](c3ccccc3)C[C@@H]2O)nn1)c1ccccc1	11.0%	?
C#CCCCON=C1C[C@@H](O)[C@H](O)[C@H]2[C@@H]3C(=O)N(c4ccc(F)cc4F)C(=O)[C@@H]3CC[C@H]12	2.3%[8.59 µM]	-6.1%[8.59 µM]

Source: PubChem (National Center for Advancing Translational Sciences (NCATS))
